# Assay results reported in the supplement of paper PMC12632987.
# T1: USP38, Q8NB14
# T1 chain: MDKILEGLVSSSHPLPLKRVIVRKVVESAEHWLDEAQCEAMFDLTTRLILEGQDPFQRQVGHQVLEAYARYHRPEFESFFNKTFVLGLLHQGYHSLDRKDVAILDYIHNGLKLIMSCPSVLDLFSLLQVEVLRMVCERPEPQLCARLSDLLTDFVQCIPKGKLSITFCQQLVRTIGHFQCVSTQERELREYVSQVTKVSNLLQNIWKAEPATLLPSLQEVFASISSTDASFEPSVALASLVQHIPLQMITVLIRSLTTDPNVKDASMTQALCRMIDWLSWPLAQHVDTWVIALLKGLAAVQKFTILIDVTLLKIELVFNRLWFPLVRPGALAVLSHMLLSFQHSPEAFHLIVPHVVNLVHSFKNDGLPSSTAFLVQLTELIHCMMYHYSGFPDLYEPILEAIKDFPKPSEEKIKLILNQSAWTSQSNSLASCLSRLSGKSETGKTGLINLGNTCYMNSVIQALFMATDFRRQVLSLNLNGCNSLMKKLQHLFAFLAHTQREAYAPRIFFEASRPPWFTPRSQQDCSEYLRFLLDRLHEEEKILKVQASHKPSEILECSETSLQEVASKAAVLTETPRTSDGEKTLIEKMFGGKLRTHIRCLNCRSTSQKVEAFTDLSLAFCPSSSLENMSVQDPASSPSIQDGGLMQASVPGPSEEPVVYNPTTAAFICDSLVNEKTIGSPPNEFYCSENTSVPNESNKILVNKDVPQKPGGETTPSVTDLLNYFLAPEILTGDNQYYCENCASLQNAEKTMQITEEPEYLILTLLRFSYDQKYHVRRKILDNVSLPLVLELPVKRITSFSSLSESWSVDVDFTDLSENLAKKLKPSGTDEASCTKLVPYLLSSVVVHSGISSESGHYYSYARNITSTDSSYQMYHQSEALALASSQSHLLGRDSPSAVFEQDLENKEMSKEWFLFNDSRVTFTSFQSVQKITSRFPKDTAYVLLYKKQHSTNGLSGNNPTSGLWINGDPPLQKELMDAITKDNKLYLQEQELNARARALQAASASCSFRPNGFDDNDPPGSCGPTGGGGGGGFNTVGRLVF
# B1: usp_38_diff_out_18_28_432 (protein)
# chain: EEEEIKKLIEEAEKKMDELIDEYVKISTEGFLKINESDKGEELLEAINELADEVGKAAKAVNEMRKNRNDKEKVEEYLKKFEEAYKKAKEKIEEIKKLIE
# B2: usp_38_diff_out_18_28_425 (protein)
# chain: MREEVERRIAELEARADALIDRAEEVSTKAFLAYSEDPSSEELLKKNDELWDAVGAAAAAVREMRENRDDPEAVAREEERFREAAARAEALIKEIEKLIK
# B3: usp_38_diff_out_18_28_430 (protein)
# chain: AEEEIKAKIEAAEKEMDKLIDEYVKVAEEAFLKLDESDKGEELEEAINKMADALGKAAAAVNEMRRNRDDPAAVEAELEKFKKAKKEAEEYIKKIKELLK
# B4: usp_38_diff_out_18_28_416 (protein)
# chain: MMKEIEEKIEKLEKEADELIDKATEAMTKGFLKINEDPNSEELIEAINKLSDAVGKAAHAVNLARRNKNNPEAVEKYEKEFEKAKKEAEKELKKLEELIK
# B5: usp_38_diff_out_1_101_11 (protein)
# chain: LEAELAAARAEFDAAAADLLAAARAALAEVKALGDAAAAARFARYLAAYESFIADTRRTADEIAEQDKESAIEFLKAATENLRTLKEEVEAELARIKAKL
# B6: usp_38_diff_out_18_31_437 (protein)
# chain: SLREEAERVAEEARRLAEELKEKSKELKEAIKKGDKEKAEKLMEEMERLKEELGRAYLRLRDLAREDPSNRPLLKEVTKEANEAVDEYTEAEEAYFLFKA
# B7: usp_38_diff_out_18_28_417 (protein)
# chain: MLEERRERLKEMEKEADELIDKYNEAATKGFLYYHEHPEAEEVLEAVDKLSDAVGAAAAAVNEMRENIEDEEAFKKEEEKFKEYKKEAEKYLEELEKLIA
# B8: usp_38_diff_out_18_28_426 (protein)
# chain: MLEENKKKIEKAKEEADKLIDEANKVATEGFLKYSENPENEELLKKINELWDAVGKAAQAVNDMRENIEDEEAVEKNLKKFEEAKKEAEKLIEELKKLIE
# B9: usp_38_diff_out_18_28_431 (protein)
# chain: AEAAIQAKIDAAEKEMDALIDEYVKVATEGFLALDESDKGEELEAAINELADAVGAAAAAVNEMRRNRDDPAAVDAQLAKFNAAKKKAKEKIKEIKKLLK
# B10: usp_38_diff_out_18_28_428 (protein)
# chain: SQEEIQKLIEENRKKTDELIDEANKVATEAYLAYHDNPEATELLEAVDKLWDALGKAAQAVNEMRENRDDPEKVKKEAAKFEEAAKKAEEYIKKIKELIA
# B11: usp_38_diff_out_18_28_415 (protein)
# chain: MLEENRKKIEEAKKEADELIDKANKVATEGFLKYSEDPSNEELLKAVNELLDYVGKAAAAVVEMRENINDPEAVEEQLKKFKEAKEKAEKAIEEVKKLIA
# B12: usp_38_diff_out_18_28_413 (protein)
# chain: MREENRKRIEEMEKKADELIDEANEVATEGYLKYADDPSNEELLKAIRELMDAVGEAAAAVREARENIDDPEKVEEEEKRFEEAYEKAKKKIKEVKELIK
# B13: usp_38_diff_out_18_28_419 (protein)
# chain: MLEERQKKIEKLQKEADELIDKYTEAAEKGFLKYHEDPSAEEVLEAIKELSDHVGAAAAAVNEMKENIENEEKFEEELKKFKEHKKKALEALEKLKKLLA
# B14: usp_38_diff_out_1_101_8 (protein)
# chain: LEEELEKALKEFNETIEKAMEAWKEIAKIYKELGNEEKAEKAERQLAALESYKKEHTKFIEELKKEDLESALELAKLSLKNAKSILKEAEERLKKAKALK
# B15: usp_38_diff_out_18_28_433 (protein)
# chain: SLEANRALIAKYEAEADALIDEATKAATEGFLKYHENPDDEKLLEAINKLMDAVGKAAAAVRRMREHIHDPEAVAKYAKEFEKAKKEAEEKLKELKKLIK
# B16: usp_38_diff_out_18_28_424 (protein)
# chain: MAAEIQARIDAAKARADALIDEVEKVSTEAFLKYSEDPSMEELLEADRKLWDAAGTAAAAVRAMREHRDDPAAVDAELAVFEKAAAEAEKLIKEIKELIK
# B17: usp_38_diff_out_18_28_421 (protein)
# chain: MREERRKRIEELEKEADELIDEYEKLAREAFLYYHENPEAEEVLEAARRLGDAVGKAAAAVNEMKENIDDEEKFEEYEEEFKRYKAEAKEYAEELKKLLA
# B18: usp_38_diff_out_18_31_440 (protein)
# chain: SLRERAERVREELERAAERMKRLAEELKEAIKAGDRERAERLMEEMDREMERLGRAYLELRDLAREDPSLRPLLKEAERRANEAVDAYTEAATAYHLFKA
# B19: usp_38_diff_out_18_30_434 (protein)
# chain: EEEDEETEEYIRNKLLEFTAESTRDLAERVRRRLPDSPRAREIARLLEEASELLKKRTPEALEEAARLLERALELAEADPRATDRLLTSLRGLLTVVKEL
# B20: usp_38_diff_out_18_31_442 (protein)
# chain: SVVEEAKRVAKEALEAIEKLKKTIDELKKAIGKDPKKAEELLKKARELLKKFSELYLRLRDLRRQAPEQIRPLLEELEKKADEAIDKYEEAETAYFLAKA
# B21: usp_38_diff_out_1_101_4 (protein)
# chain: MEERLEKAKKEIEEALEEIIKIYEETAKAAKAAGDEALAERWKRFAEAMRTYRESLERTLEELREQDLESALAFAEAALEVTKSLLKEAKEEAEKAKKAL
# B22: usp_38_diff_out_1_101_6 (protein)
# chain: IEKELKKALEEFNKTLDETIKVYEEIEKLYKEMGNEEKAERAQRQRDALETYRKDTTAFIEELYKEDPESALELAKLALENAKTILKEAEKELKEVKAEK
# B23: usp_38_diff_out_18_28_429 (protein)
# chain: SMEEIKKKIEEAEKEADALIDEANEVATQGFLAYHENPEKTELLEAVNELWDALGKAAQAVNDMRENKNNPEKVEKELKKFKEAAKAAKEKIAKIKELIA
# B24: usp_38_diff_out_18_28_414 (protein)
# chain: MLEENKKKIEEMKKEADELIDKANEVMTQGYLAYADDPSNEELLKAIRELGDAVGAAAAAVREARENIENPEKVEKEKKKFEEAKKAAEEKIEEVKKLIA
# B25: usp_38_diff_out_1_101_12 (protein)
# chain: LEAELAKAREAFRAAVAEVEAVLEEAEALAKAAGDAARAARWARQLAAVRAWRADLERTLEEIAAQDLESALELAKAALENAKTLLAEAKAELAAYKAKL
# B26: usp_38_diff_out_18_28_422 (protein)
# chain: SLAERRALIEELKKEADELIDEYTELATEAFLAYHENPDAEELLAAADALSDAVGAAAAAVREMREHLEDEAKVEAYTKEFKAQKKEAKEKAKELKKLLA
# B27: usp_38_diff_out_18_30_435 (protein)
# chain: EEEDEETQKFIDEELRKILAESTEELAREVRRRLPDSPEAREIAELLEEASRLIKEGTPEALKKALEKLERALELLKKNPQAPDRLLTATAGMIEVLKEL
# B28: usp_38_diff_out_18_31_441 (protein)
# chain: SLRERGREVAERAREAIRRLRELAERLLEAIKEGKREEAEELAKEMDEELVELGRAYQELRDLAREDPSLRPLLKEVEEEANEAIDLYNKAMEELFLFKS
# B29: usp_38_diff_out_18_30_436 (protein)
# chain: SAEDEETERYIREALRKATAESLRELAERLERRLPDSPEAREIVALVREAARLLEEGTPEALAQAAALLRRALALLEADPRATDRELTALRGLLVVVEEL
# B30: usp_38_diff_out_18_28_420 (protein)
# chain: MKEERLKKLEELEKRADALIDEYNELATKGFLKYHDDPSATEVLEAVNKLSDAVGAAAAAVNAMKENIDNEEAFEAEYKKFEEEEAKAKEYAEELKKLIA
# B31: usp_38_diff_out_18_28_427 (protein)
# chain: ALAANQATIEKARAEADKLIDESNKILTEAYLAYHEDPSSKELLEAAKKLSDALGKAAQAVNDMRAHRHDAAAVAKHAKEFEKAAKEAKKAIEEIKKLLK
# B32: usp_38_diff_out_1_101_7 (protein)
# chain: LEEELKKALEEFNETIDKAIKVYEEIAKLYKKMGKEEKAEKAERQRKALETWREDSTAFIEELAKEDLESALELAKLALENAKTILKEAEEELKKVKAEE
# Target: T1, USP38, Q8NB14
# Test: median log2 fold change of GCK-ALFA target abundance (FLAG IP / Myc IP barcode read proportion) (log2 ratio); each designed protein is fused to an ALFA-tag nanobody in HEK293 cells to bring the named protein to FLAG-tagged glucokinase (GCK); Myc marks an untargeted standard; higher = target protein stabilised (more abundant)
# Conditions: target protein: 3xFLAG-MCP-GCK-ALFA reporter; HEK293 landing pad (RPLP)
# Summary of the method: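 The readout is target abundance, the per-binder median log2 ratio of FLAG to Myc barcode read proportions. It came from HEK293 landing-pad cells carrying a recombined ALFA-nanobody-fused binder library, induced with 2 μg mL^−1 doxycycline and transfected with a plasmid for a FLAG-tagged target and a Myc-tagged standard. After 48 h, lysates were immunoprecipitated with anti-FLAG and anti-Myc, and circular RNA barcodes were reverse transcribed, amplified and sequenced. Each barcode needed a proportion of at least 10^−7 in both replicates and each binder at least 3 barcodes per replicate, a pseudocount of 10^−6 was added, and the replicates were pooled.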
row,Binder,median log2 fold change
1,B1,-0.257
2,B2,-0.0591
3,B3,-0.244
4,B4,-0.28
5,B5,-0.315
6,B6,-1.39
7,B7,-0.307
8,B8,0.0382
9,B9,-0.437
10,B10,0.0104
11,B11,0.333
12,B12,-0.0716
13,B13,0.0382
14,B14,0.118
15,B15,0.116
16,B16,0.0788

row,Binder,median log2 fold change
1,B17,-0.848
2,B18,-0.671
3,B19,-0.134
4,B20,-0.788
5,B21,-0.644
6,B22,-0.129
7,B23,-0.434
8,B24,0.143
9,B25,-0.00433
10,B26,-0.0738
11,B27,0.231
12,B28,-0.642
13,B29,0.0576
14,B30,0.326
15,B31,-0.128
16,B32,-0.366
